These results are taken from ChEMBL document CHEMBL3433997, “St. Jude Leishmania screening dataset” (2016).

The term inhibition denotes the relative decrease from the control value, in per cent.

Assay type in all cases: functional
For assay [1], the target named is Solute carrier family 2, facilitated glucose transporter member 1 (Homo sapiens) (UniProt P11166). The assay can be described thus: ST_JUDE_LEISH: Cytotoxicity at 2uM final concentration against transgenic Leishmania Mexicana promastigotes LmGLUT1 that are glucose transport deficient and complemented with the human glucose transporter GLUT1. Activity is measured by DNA content using SYBR green in vitro.

Assay [2] addresses Hexose transporter 1 (Plasmodium falciparum) (UniProt O97467). Put plainly: ST_JUDE_LEISH: Cytotoxicity at 2uM final concentration against transgenic Leishmania Mexicana promastigotes LmPfHT that are glucose transport deficient and complemented with the Plasmodium falciparum hexose transporter. Activity is measured by DNA content using SYBR green in vitro.
The target in assay [3] is Glucose transporter (Leishmania mexicana) (UniProt O61059). The assay can be described thus: ST_JUDE_LEISH: Cytotoxicity at 2uM final concentration against transgenic Leishmania Mexicana promastigotes LmGT2 that are glucose transport deficient and complemented with the L. Mexicana glucose transporter 2. Activity is measured by DNA content using SYBR green in vitro.

Sequence of Solute carrier family 2, facilitated glucose transporter member 1 (Homo sapiens) (P11166 whole entry): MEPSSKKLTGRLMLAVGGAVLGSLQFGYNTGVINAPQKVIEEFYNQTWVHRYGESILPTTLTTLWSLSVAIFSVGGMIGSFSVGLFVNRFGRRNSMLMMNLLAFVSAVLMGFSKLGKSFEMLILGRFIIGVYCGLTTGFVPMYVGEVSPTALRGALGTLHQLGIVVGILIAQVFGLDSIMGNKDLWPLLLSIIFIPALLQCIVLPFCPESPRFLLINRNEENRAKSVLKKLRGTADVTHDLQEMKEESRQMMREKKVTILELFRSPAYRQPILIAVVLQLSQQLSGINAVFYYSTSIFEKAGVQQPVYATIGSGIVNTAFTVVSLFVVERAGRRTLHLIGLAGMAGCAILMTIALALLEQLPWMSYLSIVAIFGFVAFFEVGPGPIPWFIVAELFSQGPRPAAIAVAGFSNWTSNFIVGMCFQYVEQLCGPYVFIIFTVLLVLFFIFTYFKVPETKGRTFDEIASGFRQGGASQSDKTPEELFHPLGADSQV

As to `CC(C)COc1ccc2ccccc2c1CNCCCCCCNCc1c(OCC(C)C)ccc2ccccc12`, the inhibition in assay [1] was determined as 86.6%; in assay [2], 88.5%; in assay [3], 27.7%.

Consider `O=C(/C=C/c1ccc(Cl)c(Cl)c1)NCCCCCN1CCCN(C(=O)Nc2ccc(F)c(Cl)c2)CC1`, for which the values for the inhibition in assay [1], in assay [2] and in assay [3] were 1.23%, 1.72% and 3.64%, respectively.

With `CC(C)c1ccc(NC(=O)c2cccc(CN3CCCN(CC4CCCCC4)CC3)c2)cc1`, the results for the inhibition in assay [1], in assay [2] and in assay [3] were 11.7%, 7.21% and 9.65%, respectively.

Regarding `CC(=O)c1c(Nc2c(C)cc(C)cc2C)oc(C)cc1=O`, the inhibition in assay [1] was 3.7%; in assay [2], 5.4%; in assay [3], 3.1%.

Turning to `O=C(NCc1ccccc1)c1nn(CCCN2CCC(N3CCCC3)CC2)cc1-c1ccc(Cl)c(Cl)c1`, the inhibition was determined as 4.94% in assay [1], 0.77% in assay [2] and 0.9% in assay [3].

Consider `Cc1ccc(C(=O)c2oc3ccc4c(C)cc(=O)oc4c3c2C)cc1`, for which the inhibition in assay [1] is -0.73%; in assay [2] it was -0.13%; in assay [3] it was 0.22%.

On to `c1ccc(COc2ccc(C3CCCCC3)cc2)nc1`, for which the figures for the inhibition in assay [1], in assay [2] and in assay [3] were 0.38%, 2.32% and 2.1%, respectively.

For the compound `NCc1ccc(CNCc2ccc(-c3ccc(-c4nc5cc(F)ccc5[nH]4)cc3)cc2)cc1`, the inhibition in assay [1] was 10.3%; in assay [2], 5.39%; in assay [3] it was 5.05%.

As to `O=C(Nc1cccc(C(F)(F)F)c1)Nc1ccc(F)c([N+](=O)[O-])c1`, the inhibition was 2.84% in assay [1], 3.09% in assay [2] and -0.74% in assay [3].

Regarding `Cn1nc(-c2ccc(S(=O)(=O)N3CCC(CCN4CCC(c5c[nH]c6ccccc56)CC4)CC3)s2)cc1C(F)(F)F`, the inhibition in assay [1] stood at 1.21%; in assay [2], 6.6%; in assay [3] it was 2.13%.

Consider `CC(Oc1ccc(Cl)cc1Cl)c1nc(-c2ccc(NC(=O)c3ccco3)cc2)no1` (stereo not drawn), for which the results for the inhibition in assay [1], in assay [2] and in assay [3] were 2.46%, 1.87% and -0.2%, respectively.

With `CCc1cn(CCCOC)c2ccc(C(=O)N[C@@H](Cc3ccccc3)[C@H](O)CNCc3cccc(C(F)(F)F)c3)cc12`, the inhibition in assay [1] was 3.43%; in assay [2], 2.52%; in assay [3] it was 2.24%.

With `CC(C)NCc1ccc(-c2cccc(-c3nc4cc(C(F)(F)F)ccc4[nH]3)c2)cc1`, the inhibition in assay [1] came to 3.55%; in assay [2] it was 3.48%; in assay [3], 4.16%.

In the case of `Nc1nccc2ccc(-c3cccnc3)cc12`, the inhibition is 3.94% in assay [1], 5.14% in assay [2] and 4.83% in assay [3].

As for `O=C(C=Cc1ccc(Cl)c(Cl)c1)NCCCCCN1CCC(CCNS(=O)(=O)c2ccc(F)cc2)CC1`, the inhibition in assay [1] came to 1.24%; in assay [2], 0.05%; in assay [3], 4.55%.

For the compound `CCN(C(=O)c1ccc(NC(=O)c2cccs2)cc1)c1nc2c(C)cccc2s1`, the inhibition in assay [1] was 1.43%; in assay [2], 4.28%; in assay [3], 2.9%.

For the compound `CSc1cccc(Nc2nc3ccc(S(=O)(=O)NC(C)C(C)C)cc3n2[C@H](C)C(C)(C)C)c1` (stereo partly drawn), the inhibition in assay [1] is 6.73%; in assay [2], 6.18%; in assay [3] it was 6.54%.

Regarding `CC(C)(C)CC(=O)Nc1ccc(Nc2cc(-c3ccncc3)cc3ncc(C(N)=O)cc23)cc1`, the inhibition in assay [1] was -0.38%; in assay [2], 1.53%; in assay [3], 1.26%.

With `CC(=O)Nc1ccc2[nH]cc(C3CCN(CCC4CCN(C(=O)/C=C/c5ccc(Cl)c(Cl)c5)CC4)CC3)c2n1`, the results for the inhibition in assay [1], in assay [2] and in assay [3] were 0.57%, 0.67% and -1.33%, respectively.

As for `COc1cc(F)c2ncc(Cl)c(C(O)CN3CCC(NC(=O)c4ccc5c(c4)NC(=O)CS5)CC3)c2c1` (stereo not drawn), the inhibition in assay [1] came out at 8.37%; in assay [2] it was 7.69%; in assay [3], 4.11%.

As for `OCCc1ccc(Nc2nccc(-c3nnc4ccccn34)n2)cc1`, the inhibition in assay [1] stood at 6.85%; in assay [2] it was 6.22%; in assay [3], 6.32%.

On to `CC1CCCCN1S(=O)(=O)c1ccc(NC(=O)c2cc(-c3ccccc3O)n[nH]2)cc1` (stereo not drawn), for which the inhibition in assay [1] is 1.2%; in assay [2] it was 1.81%; in assay [3], -1.06%.

For the compound `CN1CCN(c2ccnc3ccc(NC(=O)Nc4ccc(-c5ccncc5)c(C#N)c4)cc23)CC1`, the inhibition in assay [1] is -0.68%; in assay [2], -2.42%; in assay [3], -2.77%.

`COc1cc(Nc2ccnc3ccc(C(C)(C)C)cc23)cc(OC)c1OC`: the inhibition was found to be 0.32% in assay [1], 0.17% in assay [2] and 1.66% in assay [3].

As for `Clc1ncnc2ncn(Cc3cccc(Br)c3)c12`, the inhibition in assay [1] was determined as 15.3%; in assay [2], 10.7%; in assay [3] it was 10.8%.

For `Cc1cccc2nc(-c3cccc(-c4cccc(CNCCCN5CCCC5=O)c4)c3)[nH]c12`, the inhibition in assay [1] is -0.74%; in assay [2] it was -0.59%; in assay [3] it was -1.17%.

With `CNCc1ccc(-c2ccc3ccnc(N)c3c2)cc1`, the inhibition amounted to 2.47% in assay [1], 5.56% in assay [2] and 3.23% in assay [3].

As for `Fc1ccc2[nH]c(-c3cccc(-c4cccc(CNCC5CCCO5)c4)c3)nc2c1` (stereo not drawn), the inhibition in assay [1] was -0.33%; in assay [2], -0.14%; in assay [3] it was -1.55%.

For the compound `C/C=C/COc1ccc(-c2c(C)[nH]c(C)c(Cl)c2=O)cc1`, the inhibition in assay [1] stood at 4.66%; in assay [2] it was 6.53%; in assay [3], 4.16%.

With `O=C(NCC1CCN(Cc2ccc3c(c2)OCCO3)C1)c1cc(-c2ccccc2F)cs1` (stereo not drawn), the inhibition came to 4.88% in assay [1], 4.71% in assay [2] and 7.55% in assay [3].

As to `C=CCc1cc(Cc2cnc(N)nc2N)c2ccc(C)nc2c1OC`, the inhibition is 8.65% in assay [1], 6.7% in assay [2] and 5.13% in assay [3].

Take `Cc1ccccc1CNc1noc(-c2sccc2Br)n1`: the inhibition is -2.66% in assay [1], -1.49% in assay [2] and -1.5% in assay [3].

In the case of `O=C(Nc1ccc(C(F)(F)F)cc1)c1ccc(S(=O)(=O)NC2CCN(CC3CCCCC3)C2)cc1` (stereo not drawn), the inhibition was -3% in assay [1], 1.05% in assay [2] and -3.85% in assay [3].

Consider `CCC(Cc1ccccc1)c1cc(O)c(Cc2ccc(-c3ccccc3)cc2)c(=O)o1` (stereo not drawn), for which the inhibition in assay [1] is 2.42%; in assay [2], 2.07%; in assay [3] it was 0.95%.

As for `COc1cc(C2CCN(CCCCNC(=O)c3ccc(NC(=O)c4cc(C(F)(F)F)cc(C(F)(F)F)c4)cc3)CC2)ccc1OC(C)C`, the inhibition in assay [1] was found to be 1.12%; in assay [2], 0.93%; in assay [3], 1.71%.

Consider `COc1ccc2ccc(F)c(CC(=O)N3CCOC(CNCc4cccc(-c5ccsc5)n4)C3)c2n1` (stereo not drawn), for which the inhibition was found to be 6.96% in assay [1], 6.66% in assay [2] and 4.23% in assay [3].
